Each structure is given as a SMILES string.

Assay [1] concerns the target Serine/threonine-protein kinase pim-2 (Homo sapiens) (UniProt Q9P1W9). The conditions noted are these: at 1 µM.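 Note: each value is a mean of the inhibition measurements against the kinase.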
In assay [2] the target is Serine/threonine-protein kinase pim-3 (Homo sapiens) (UniProt Q86V86). The conditions noted are these: at 0.1 µM.
Assay [3] shares this target. To be noted: at 1 µM.
Assay [4] addresses T1, MAP kinase-activated protein kinase 5 (Homo sapiens) (UniProt Q8IW41).
T1 sequence (whole entry): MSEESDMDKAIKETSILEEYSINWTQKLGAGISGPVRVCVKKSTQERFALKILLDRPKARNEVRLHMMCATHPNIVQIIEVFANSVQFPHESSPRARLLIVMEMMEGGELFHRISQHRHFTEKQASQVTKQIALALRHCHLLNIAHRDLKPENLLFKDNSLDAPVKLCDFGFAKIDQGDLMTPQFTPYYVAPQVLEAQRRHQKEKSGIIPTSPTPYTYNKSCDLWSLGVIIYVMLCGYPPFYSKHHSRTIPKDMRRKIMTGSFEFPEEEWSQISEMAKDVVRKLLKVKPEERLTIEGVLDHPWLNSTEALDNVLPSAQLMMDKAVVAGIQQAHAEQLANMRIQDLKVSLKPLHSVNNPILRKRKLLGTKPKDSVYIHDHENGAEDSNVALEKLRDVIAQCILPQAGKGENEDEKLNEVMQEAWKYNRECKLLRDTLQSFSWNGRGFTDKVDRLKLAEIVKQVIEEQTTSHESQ
The conditions noted are these: at 0.1 µM.

In assay [5] the target is T1, MAP kinase-activated protein kinase 5 (Homo sapiens). The conditions noted are these: at 1 µM.
For assay [6], the target named is Serine/threonine-protein kinase SIK1 (Homo sapiens) (UniProt P57059). To be noted: at 0.1 µM.
Chain of Serine/threonine-protein kinase SIK1 (Homo sapiens) (P57059 whole entry): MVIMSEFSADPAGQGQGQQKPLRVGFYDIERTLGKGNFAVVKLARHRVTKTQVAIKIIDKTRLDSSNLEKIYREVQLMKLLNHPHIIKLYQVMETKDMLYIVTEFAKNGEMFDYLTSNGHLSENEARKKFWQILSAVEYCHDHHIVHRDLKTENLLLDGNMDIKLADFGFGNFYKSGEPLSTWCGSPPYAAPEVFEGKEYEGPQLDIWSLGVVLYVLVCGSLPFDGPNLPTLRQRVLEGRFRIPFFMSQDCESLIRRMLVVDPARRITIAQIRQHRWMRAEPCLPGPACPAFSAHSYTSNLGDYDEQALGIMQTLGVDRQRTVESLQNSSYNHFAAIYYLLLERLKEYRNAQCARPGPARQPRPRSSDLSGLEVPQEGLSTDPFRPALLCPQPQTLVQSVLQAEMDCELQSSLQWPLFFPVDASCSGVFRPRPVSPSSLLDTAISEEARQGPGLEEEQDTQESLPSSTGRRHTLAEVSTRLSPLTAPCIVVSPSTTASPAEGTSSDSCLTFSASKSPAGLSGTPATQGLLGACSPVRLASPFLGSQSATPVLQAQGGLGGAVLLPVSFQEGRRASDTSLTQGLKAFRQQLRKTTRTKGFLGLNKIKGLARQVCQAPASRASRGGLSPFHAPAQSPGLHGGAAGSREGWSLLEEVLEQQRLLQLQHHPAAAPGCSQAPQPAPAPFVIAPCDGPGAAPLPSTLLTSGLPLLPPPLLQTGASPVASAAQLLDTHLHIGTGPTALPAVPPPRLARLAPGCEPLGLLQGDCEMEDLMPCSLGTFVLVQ
The target is the same in assay [7]. To be noted: at 1 µM.
Assay [8] has as its target Serine/threonine-protein kinase SIK2 (Homo sapiens) (UniProt Q9H0K1). The conditions noted are these: at 0.1 µM.
Assay [9] has the same target. To be noted: at 1 µM.
The target of assay [10] is T2, Serine/threonine-protein kinase TBK1 (Homo sapiens) (UniProt Q9UHD2).
T2 sequence (whole entry): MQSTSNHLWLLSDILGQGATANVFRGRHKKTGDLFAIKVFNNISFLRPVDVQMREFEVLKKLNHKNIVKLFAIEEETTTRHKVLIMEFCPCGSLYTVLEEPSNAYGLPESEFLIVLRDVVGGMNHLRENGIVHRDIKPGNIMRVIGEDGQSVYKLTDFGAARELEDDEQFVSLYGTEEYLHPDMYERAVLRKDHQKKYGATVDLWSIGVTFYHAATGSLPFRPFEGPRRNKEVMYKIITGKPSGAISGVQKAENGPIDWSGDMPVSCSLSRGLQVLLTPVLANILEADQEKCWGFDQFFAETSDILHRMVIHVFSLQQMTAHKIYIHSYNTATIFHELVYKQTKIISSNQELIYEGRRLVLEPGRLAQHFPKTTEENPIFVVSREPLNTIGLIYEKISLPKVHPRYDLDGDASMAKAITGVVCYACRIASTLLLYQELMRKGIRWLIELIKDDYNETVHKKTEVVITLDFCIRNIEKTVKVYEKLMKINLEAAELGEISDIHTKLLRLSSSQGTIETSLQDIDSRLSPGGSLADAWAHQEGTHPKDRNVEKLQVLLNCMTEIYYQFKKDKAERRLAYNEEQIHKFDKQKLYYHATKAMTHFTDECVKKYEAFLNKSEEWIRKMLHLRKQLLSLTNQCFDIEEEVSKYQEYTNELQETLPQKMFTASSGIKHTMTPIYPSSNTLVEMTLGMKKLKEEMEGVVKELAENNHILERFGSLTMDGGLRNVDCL
To be noted: at 0.1 µM.

The target in assay [11] is T2, Serine/threonine-protein kinase TBK1 (Homo sapiens). The conditions noted are these: at 1 µM.
Assay [12] has as its target T3, Testis-specific serine/threonine-protein kinase 1 (Homo sapiens) (UniProt Q9BXA7).
T3 sequence (whole entry): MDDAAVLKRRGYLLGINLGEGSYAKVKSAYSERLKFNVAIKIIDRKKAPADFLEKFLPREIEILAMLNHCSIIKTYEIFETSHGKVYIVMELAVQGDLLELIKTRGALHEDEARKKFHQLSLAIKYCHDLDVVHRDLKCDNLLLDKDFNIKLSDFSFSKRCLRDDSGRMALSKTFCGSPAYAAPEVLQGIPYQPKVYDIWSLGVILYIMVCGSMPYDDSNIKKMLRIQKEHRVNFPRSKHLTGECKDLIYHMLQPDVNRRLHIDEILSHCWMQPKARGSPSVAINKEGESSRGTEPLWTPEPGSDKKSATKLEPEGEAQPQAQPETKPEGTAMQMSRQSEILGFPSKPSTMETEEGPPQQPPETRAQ
The conditions noted are these: at 0.1 µM.

Assay [13] concerns the target T3, Testis-specific serine/threonine-protein kinase 1 (Homo sapiens). To be noted: at 1 µM.
In assay [14] the target is T4, Testis-specific serine/threonine-protein kinase 2 (Homo sapiens) (UniProt Q96PF2).
T4 sequence (whole entry): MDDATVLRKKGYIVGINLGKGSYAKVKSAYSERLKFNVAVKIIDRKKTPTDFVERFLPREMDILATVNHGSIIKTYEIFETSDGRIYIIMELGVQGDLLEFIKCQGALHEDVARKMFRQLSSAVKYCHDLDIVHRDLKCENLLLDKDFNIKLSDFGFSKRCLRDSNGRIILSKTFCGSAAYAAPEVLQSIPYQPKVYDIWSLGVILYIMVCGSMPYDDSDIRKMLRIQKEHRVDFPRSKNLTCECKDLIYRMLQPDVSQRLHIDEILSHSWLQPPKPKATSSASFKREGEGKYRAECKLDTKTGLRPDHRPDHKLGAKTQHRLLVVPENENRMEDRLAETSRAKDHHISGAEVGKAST
To be noted: at 0.1 µM.

The target in assay [15] is T4, Testis-specific serine/threonine-protein kinase 2 (Homo sapiens). To be noted: at 1 µM.
For assay [16], the target named is Casein kinase I isoform alpha (Homo sapiens) (UniProt P48729). The conditions noted are these: at 0.1 µM.
Chain of Casein kinase I isoform alpha (Homo sapiens) (P48729 2-337 limits assumed): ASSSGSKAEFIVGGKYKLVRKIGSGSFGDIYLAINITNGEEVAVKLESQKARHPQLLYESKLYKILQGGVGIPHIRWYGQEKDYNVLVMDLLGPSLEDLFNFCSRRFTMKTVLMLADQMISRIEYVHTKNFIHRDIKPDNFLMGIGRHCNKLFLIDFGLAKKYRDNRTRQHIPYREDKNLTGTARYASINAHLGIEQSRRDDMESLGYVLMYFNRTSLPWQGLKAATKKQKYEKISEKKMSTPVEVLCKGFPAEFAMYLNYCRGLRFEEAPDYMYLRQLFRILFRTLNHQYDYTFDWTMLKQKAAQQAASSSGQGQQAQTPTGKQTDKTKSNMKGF
For assay [17] the target is unchanged. To be noted: at 1 µM.
Assay [18] deals with Casein kinase I isoform gamma-1 (Homo sapiens) (UniProt Q9HCP0). The conditions noted are these: at 0.1 µM.
Chain of Casein kinase I isoform gamma-1 (Homo sapiens) (Q9HCP0 whole entry, looked up, canonical isoform): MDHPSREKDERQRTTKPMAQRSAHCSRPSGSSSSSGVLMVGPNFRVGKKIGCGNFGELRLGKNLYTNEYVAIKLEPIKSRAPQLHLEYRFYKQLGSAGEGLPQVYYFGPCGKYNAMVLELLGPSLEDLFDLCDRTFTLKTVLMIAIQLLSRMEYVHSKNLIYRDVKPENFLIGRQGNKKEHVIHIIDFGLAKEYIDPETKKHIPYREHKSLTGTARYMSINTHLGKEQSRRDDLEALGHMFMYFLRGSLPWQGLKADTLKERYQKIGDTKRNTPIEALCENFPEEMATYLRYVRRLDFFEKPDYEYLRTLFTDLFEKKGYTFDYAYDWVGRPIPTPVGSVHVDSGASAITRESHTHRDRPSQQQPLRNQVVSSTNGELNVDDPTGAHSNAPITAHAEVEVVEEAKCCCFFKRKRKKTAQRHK
Assay [19] has the same target. The conditions noted are these: at 1 µM.
In assay [20] the target is Casein kinase I isoform gamma-2 (Homo sapiens) (UniProt P78368). The conditions noted are these: at 0.1 µM.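 Note: values are mean inhibition figures reported as part of the GSK PKIS dataset.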
Chain of Casein kinase I isoform gamma-2 (Homo sapiens) (P78368 whole entry, looked up, canonical isoform): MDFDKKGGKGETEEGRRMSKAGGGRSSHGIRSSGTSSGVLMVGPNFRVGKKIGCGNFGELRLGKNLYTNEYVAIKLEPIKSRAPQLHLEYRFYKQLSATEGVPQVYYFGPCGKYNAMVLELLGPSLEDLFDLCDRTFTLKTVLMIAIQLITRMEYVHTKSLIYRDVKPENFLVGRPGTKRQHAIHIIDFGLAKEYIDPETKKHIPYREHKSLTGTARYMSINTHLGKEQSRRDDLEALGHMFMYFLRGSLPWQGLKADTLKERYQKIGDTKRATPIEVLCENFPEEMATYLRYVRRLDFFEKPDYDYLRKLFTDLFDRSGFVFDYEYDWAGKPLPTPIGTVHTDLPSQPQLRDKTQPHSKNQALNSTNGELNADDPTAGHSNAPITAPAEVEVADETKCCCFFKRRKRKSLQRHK

Chain of Serine/threonine-protein kinase SIK2 (Homo sapiens) (Q9H0K1 whole entry, looked up): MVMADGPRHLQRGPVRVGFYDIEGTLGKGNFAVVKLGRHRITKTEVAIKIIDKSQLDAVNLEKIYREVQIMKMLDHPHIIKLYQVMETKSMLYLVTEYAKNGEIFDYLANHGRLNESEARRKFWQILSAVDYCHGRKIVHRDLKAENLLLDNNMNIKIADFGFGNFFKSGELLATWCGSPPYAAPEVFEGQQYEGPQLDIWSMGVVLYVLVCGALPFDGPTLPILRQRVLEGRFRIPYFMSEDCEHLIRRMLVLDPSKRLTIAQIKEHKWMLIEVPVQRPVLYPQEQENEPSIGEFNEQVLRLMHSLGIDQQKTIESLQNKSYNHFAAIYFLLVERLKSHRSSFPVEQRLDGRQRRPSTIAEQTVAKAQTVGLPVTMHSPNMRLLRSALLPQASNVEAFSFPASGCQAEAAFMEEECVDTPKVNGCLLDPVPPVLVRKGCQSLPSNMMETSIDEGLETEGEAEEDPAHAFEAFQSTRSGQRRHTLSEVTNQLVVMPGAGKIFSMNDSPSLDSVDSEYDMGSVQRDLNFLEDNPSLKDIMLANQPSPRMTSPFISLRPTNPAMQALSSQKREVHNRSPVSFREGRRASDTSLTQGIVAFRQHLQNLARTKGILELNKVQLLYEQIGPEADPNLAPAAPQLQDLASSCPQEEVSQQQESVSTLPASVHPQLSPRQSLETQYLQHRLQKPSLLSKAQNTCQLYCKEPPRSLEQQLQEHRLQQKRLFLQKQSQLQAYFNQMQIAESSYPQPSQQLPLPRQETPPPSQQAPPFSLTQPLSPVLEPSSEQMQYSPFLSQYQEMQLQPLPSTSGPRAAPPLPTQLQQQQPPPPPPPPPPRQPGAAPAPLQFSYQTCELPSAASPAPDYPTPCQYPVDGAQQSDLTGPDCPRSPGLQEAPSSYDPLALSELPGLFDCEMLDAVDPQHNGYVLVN
Chain of Serine/threonine-protein kinase pim-2 (Homo sapiens) (Q9P1W9 whole entry, looked up): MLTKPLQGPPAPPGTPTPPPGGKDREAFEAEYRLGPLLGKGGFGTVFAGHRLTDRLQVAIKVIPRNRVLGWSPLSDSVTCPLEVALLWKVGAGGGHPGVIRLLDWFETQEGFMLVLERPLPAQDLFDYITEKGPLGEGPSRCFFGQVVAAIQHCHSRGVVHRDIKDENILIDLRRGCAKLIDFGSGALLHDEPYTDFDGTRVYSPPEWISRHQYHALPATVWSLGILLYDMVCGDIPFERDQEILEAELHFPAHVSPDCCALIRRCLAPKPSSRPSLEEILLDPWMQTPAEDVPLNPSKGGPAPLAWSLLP

Take `N#Cc1ccc(Oc2nccc(-c3c(-c4ccc(F)cc4)ncn3C3CCNCC3)n2)cc1`: the inhibition in assay [1] was determined as 0.58%; in assay [2], 0.29%; in assay [3], 0.8%; in assay [4] it was 1.34%; in assay [5], 1.48%; in [6], 5.1%. Moreover, the inhibition was 7.69% in assay [7]; 2.82% in assay [8]; 9.93% in assay [9]; 1.69% in [10]; 3.03% in assay [11]; 3.77% in [12]. The inhibition in assay [13] turned out to be 4.18%; in assay [14], 1.71%; in assay [15], 4.59%; in assay [16], 4.15%; in assay [17], 10.1%; in assay [18] it was 3.79%. Moreover, the inhibition came to 5.9% in assay [19] and 3.52% in [20].

On to `COC(=O)Nc1nc2ccc(Sc3ccc(NC(=O)Nc4cc(C(F)(F)F)ccc4F)cc3)cc2[nH]1`, for which the inhibition in assay [1] was -0.09%; in [2], 1.76%; in assay [3], 2.48%; in assay [4], 0.03%; in [5], -0.97%; in assay [6], 3.94%. Besides, the inhibition in assay [7] is 0.98%; in assay [8], 4.86%; in [9] it was 0.47%; in assay [10], -0.64%; in assay [11], 2.38%; in [12] it was -0.48%. The inhibition is -2.84% in [13]; -0.2% in assay [14]; -1.84% in assay [15]; -0.33% in [16]; 1.98% in assay [17]; -0.12% in assay [18]. Also, the inhibition was 0.47% in assay [19] and -0.85% in assay [20].

With `CS(=O)(=O)CCNCc1cc(-c2cc3c(Nc4ccc(OCc5cccc(F)c5)c(Cl)c4)ncnc3s2)cs1`, the inhibition in assay [1] was -0.99%; in assay [2], 0.08%; in assay [3] it was 2.3%; in assay [4], 2.2%; in [5], 1.6%; in assay [6], 7.53%. The inhibition stood at 7.6% in [7]; 7.98% in [8]; 0.61% in assay [9]; 5.03% in assay [10]; 4.88% in assay [11]; 4.02% in assay [12]. The inhibition in assay [13] was 4.37%; in assay [14] it was 2.22%; in assay [15] it was 2.42%; in assay [16] it was 6.3%; in assay [17], 8.73%; in assay [18], 3.81%. Moreover, the inhibition in [19] was determined as 4.73%; in assay [20], 3.23%.

Take `COc1cc2ncn(-c3cc(OCc4ccccc4C(F)(F)F)c(C(C)=O)s3)c2cc1OC`: the inhibition is 0.86% in assay [1]; 0.65% in [2]; -0.5% in [3]; 1.07% in assay [4]; 0.82% in assay [5]; -0.57% in assay [6]. Further, the inhibition in assay [7] was 5.68%; in assay [8] it was -0.99%; in [9], 7.06%; in assay [10], 2.89%; in assay [11] it was 2.12%; in assay [12], 2.55%. Moreover, the inhibition in [13] turned out to be 3.05%; in assay [14] it was 1.34%; in [15], 1.53%; in [16], 3.35%; in [17], 2.73%; in [18], 2.77%. In addition, the inhibition amounted to 3.34% in assay [19] and 2.24% in [20].

`CS(=O)(=O)CCNCc1ccc(-c2ccc3ncnc(Nc4ccc(OCc5ccccc5)c(Br)c4)c3c2)o1`: the inhibition in assay [1] is -3.1%; in assay [2], -0.66%; in assay [3] it was -0.32%; in assay [4], 1.32%; in assay [5], 2.06%; in [6], 2.19%. The inhibition was 8.17% in assay [7]; 4.6% in [8]; 4.18% in assay [9]; 1.02% in [10]; 1.05% in assay [11]; 2.71% in assay [12]. Also, the inhibition in assay [13] came out at 2.53%; in assay [14], 1.22%; in [15] it was 1%; in assay [16] it was 1.67%; in assay [17], 0.68%; in assay [18] it was 0.63%. Besides, the inhibition in assay [19] was -0.07%; in assay [20], -0.49%.

As for `C[C@@H](Oc1cc(-n2cnc3ccc(OC4CCN(C)CC4)cc32)sc1C(N)=O)c1ccccc1Cl`, the inhibition in assay [1] was -3.56%; in [2], 8.14%; in assay [3], 45%; in assay [4] it was 1.31%; in assay [5], 1.54%; in [6], 3.1%. Further, the inhibition in assay [7] worked out at 19.3%; in [8] it was 6.72%; in [9], 14%; in [10], 4.61%; in assay [11] it was 4.33%; in assay [12] it was 4.11%. The inhibition was 10.3% in [13]; 2.61% in assay [14]; 1.72% in assay [15]; 4.09% in assay [16]; 6.16% in assay [17]; 0.61% in assay [18]. Moreover, the inhibition in assay [19] is -0.21%; in assay [20] it was 0.26%.

In the case of `O=C(Nc1n[nH]c2cc(-c3cc(F)ccc3F)ccc12)C1CC1`, the inhibition in assay [1] is -0.55%; in assay [2], -2.08%; in assay [3], -1.66%; in assay [4], 0.74%; in assay [5], 0.41%; in assay [6] it was 5.25%. The inhibition in assay [7] was 11.2%; in assay [8], 10.9%; in assay [9], 21.9%; in assay [10], 3.98%; in assay [11], 5.44%; in [12], 2.75%. Moreover, the inhibition in assay [13] amounted to 2.04%; in [14], 1.22%; in assay [15], 0.5%; in [16], 0.79%; in [17] it was 1.31%; in [18], 3.28%. Also, the values for the inhibition in assay [19] and in assay [20] were 3.73% and 2.53%, respectively.

The term inhibition denotes the relative decrease from the control value, in per cent.

The values are drawn from ChEMBL document CHEMBL1961873, “Compounds: GSK PKIS; Assays: Nanosyn kinase panel” (2012).
